According to ChEMBL document CHEMBL2218924, “A broad activity screen in support of a chemogenomic map for kinase signalling research and drug discovery” (Biochem J, 2013):

Legend:
[1] = molecular target: T1, Ephrin type-A receptor 3 (Homo sapiens) (UniProt P29320); conditions: at 10 µM
T1 sequence (whole entry): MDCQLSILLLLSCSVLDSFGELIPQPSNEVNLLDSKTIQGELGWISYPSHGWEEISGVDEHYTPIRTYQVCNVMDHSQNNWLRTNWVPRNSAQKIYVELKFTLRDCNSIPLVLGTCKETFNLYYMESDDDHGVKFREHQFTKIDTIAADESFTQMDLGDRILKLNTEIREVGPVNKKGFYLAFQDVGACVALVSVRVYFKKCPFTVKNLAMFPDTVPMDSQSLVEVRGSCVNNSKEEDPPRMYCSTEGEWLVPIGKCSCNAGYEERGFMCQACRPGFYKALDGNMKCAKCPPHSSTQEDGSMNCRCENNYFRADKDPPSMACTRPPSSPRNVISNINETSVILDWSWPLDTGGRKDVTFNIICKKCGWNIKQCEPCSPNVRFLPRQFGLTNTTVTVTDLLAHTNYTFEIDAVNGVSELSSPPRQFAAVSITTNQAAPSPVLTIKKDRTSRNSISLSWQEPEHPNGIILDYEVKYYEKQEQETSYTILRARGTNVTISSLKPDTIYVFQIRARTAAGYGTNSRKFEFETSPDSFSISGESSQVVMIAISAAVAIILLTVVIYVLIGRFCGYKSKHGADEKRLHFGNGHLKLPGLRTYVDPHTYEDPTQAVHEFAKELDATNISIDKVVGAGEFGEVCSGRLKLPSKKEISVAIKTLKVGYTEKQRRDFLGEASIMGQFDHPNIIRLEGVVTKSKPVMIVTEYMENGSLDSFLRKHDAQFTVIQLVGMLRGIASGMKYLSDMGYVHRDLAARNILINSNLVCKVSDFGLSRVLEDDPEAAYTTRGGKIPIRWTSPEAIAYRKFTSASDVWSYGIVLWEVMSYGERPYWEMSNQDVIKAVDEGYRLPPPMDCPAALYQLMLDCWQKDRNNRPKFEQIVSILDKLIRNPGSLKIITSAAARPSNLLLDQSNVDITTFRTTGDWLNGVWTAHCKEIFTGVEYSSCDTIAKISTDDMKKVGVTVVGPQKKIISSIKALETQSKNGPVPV

[2] = molecular target: Ephrin type-A receptor 4 (Homo sapiens) (UniProt P54764); conditions: at 1 µM
Sequence of Ephrin type-A receptor 4 (Homo sapiens) (P54764 whole entry): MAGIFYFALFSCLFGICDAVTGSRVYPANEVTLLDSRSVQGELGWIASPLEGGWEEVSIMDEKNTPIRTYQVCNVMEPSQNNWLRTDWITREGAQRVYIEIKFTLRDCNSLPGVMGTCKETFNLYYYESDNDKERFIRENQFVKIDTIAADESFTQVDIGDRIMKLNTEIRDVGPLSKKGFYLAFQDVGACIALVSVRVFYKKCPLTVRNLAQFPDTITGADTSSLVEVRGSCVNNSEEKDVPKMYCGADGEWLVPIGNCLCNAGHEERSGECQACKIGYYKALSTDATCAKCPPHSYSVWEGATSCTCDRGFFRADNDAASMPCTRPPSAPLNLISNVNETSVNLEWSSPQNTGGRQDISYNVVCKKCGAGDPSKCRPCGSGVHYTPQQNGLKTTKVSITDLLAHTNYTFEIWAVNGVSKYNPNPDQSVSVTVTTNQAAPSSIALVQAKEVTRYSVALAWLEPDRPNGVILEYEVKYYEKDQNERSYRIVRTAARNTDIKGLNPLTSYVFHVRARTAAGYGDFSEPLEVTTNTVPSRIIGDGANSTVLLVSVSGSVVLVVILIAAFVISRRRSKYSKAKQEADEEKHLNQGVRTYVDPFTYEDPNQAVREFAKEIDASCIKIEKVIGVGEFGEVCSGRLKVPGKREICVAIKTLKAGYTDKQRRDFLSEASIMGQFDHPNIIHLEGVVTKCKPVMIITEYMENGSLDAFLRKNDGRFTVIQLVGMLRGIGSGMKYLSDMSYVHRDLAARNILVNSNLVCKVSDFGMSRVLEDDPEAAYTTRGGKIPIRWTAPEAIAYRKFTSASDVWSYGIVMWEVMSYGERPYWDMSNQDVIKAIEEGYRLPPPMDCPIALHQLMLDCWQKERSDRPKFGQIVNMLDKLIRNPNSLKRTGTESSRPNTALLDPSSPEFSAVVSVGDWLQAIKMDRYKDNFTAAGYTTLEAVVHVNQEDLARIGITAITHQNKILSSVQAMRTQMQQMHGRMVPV

[3] = molecular target: Ephrin type-A receptor 4 (Homo sapiens) (UniProt P54764); conditions: at 10 µM
[4] = molecular target: Ephrin type-A receptor 5 (Homo sapiens) (UniProt P54756); conditions: at 1 µM
Sequence of Ephrin type-A receptor 5 (Homo sapiens) (P54756 whole entry): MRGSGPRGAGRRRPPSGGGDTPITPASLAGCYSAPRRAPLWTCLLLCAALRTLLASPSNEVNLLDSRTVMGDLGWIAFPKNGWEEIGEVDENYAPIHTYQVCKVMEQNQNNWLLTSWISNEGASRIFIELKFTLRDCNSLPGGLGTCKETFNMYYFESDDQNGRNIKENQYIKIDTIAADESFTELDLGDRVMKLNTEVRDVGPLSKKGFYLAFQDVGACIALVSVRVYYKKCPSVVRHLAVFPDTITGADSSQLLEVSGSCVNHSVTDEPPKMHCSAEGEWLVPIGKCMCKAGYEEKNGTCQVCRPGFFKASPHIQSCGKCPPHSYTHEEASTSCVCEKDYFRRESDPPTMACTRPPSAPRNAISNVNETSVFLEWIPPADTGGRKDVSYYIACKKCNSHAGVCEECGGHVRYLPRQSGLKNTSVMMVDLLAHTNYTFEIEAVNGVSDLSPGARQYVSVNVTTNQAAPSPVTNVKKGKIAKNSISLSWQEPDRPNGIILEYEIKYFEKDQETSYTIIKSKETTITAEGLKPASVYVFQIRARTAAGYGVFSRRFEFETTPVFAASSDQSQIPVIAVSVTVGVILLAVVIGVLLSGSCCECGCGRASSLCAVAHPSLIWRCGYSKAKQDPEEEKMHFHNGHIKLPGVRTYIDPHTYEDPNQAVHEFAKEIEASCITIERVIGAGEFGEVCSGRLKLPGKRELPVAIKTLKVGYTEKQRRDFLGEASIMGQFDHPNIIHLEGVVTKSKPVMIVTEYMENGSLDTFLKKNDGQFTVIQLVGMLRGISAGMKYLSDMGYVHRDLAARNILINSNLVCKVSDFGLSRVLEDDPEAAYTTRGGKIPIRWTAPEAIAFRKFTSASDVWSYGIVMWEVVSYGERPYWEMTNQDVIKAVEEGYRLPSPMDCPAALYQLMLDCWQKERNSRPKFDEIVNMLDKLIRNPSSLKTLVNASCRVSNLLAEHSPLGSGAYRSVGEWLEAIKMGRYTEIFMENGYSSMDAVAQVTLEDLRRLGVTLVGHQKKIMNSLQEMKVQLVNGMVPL

[5] = molecular target: Ephrin type-A receptor 5 (Homo sapiens) (UniProt P54756); conditions: at 10 µM
[6] = molecular target: Ephrin type-A receptor 7 (Homo sapiens) (UniProt Q15375); conditions: at 1 µM
Sequence of Ephrin type-A receptor 7 (Homo sapiens) (Q15375 28-998 limits assumed): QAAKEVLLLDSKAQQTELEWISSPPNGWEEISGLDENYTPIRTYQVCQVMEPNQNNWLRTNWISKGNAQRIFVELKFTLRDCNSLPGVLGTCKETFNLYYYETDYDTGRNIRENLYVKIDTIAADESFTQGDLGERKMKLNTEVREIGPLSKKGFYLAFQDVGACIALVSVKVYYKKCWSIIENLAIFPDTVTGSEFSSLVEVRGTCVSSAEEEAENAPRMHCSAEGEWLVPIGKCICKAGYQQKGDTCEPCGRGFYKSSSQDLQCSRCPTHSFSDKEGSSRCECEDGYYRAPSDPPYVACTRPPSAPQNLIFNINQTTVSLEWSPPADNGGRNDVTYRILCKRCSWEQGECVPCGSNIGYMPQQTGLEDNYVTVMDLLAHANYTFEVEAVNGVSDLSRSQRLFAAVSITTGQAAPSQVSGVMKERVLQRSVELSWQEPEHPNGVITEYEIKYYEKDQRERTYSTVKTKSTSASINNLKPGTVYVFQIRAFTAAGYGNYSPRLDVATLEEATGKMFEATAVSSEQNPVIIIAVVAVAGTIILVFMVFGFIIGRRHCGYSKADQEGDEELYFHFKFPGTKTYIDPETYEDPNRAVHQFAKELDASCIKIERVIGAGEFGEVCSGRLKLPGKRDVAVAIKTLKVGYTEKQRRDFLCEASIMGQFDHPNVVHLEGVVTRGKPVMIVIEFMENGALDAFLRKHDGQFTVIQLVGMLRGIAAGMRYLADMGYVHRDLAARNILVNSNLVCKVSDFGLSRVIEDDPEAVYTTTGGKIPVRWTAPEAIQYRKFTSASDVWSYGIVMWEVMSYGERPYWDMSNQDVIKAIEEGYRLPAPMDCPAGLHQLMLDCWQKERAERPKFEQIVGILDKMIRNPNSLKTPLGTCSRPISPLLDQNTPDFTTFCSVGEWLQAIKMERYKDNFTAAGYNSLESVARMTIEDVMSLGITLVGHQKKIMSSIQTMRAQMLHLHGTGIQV

[7] = molecular target: Ephrin type-A receptor 7 (Homo sapiens) (UniProt Q15375); conditions: at 10 µM
[8] = molecular target: T2, Ephrin type-A receptor 8 (Homo sapiens) (UniProt P29322); conditions: at 1 µM
T2 sequence (whole entry): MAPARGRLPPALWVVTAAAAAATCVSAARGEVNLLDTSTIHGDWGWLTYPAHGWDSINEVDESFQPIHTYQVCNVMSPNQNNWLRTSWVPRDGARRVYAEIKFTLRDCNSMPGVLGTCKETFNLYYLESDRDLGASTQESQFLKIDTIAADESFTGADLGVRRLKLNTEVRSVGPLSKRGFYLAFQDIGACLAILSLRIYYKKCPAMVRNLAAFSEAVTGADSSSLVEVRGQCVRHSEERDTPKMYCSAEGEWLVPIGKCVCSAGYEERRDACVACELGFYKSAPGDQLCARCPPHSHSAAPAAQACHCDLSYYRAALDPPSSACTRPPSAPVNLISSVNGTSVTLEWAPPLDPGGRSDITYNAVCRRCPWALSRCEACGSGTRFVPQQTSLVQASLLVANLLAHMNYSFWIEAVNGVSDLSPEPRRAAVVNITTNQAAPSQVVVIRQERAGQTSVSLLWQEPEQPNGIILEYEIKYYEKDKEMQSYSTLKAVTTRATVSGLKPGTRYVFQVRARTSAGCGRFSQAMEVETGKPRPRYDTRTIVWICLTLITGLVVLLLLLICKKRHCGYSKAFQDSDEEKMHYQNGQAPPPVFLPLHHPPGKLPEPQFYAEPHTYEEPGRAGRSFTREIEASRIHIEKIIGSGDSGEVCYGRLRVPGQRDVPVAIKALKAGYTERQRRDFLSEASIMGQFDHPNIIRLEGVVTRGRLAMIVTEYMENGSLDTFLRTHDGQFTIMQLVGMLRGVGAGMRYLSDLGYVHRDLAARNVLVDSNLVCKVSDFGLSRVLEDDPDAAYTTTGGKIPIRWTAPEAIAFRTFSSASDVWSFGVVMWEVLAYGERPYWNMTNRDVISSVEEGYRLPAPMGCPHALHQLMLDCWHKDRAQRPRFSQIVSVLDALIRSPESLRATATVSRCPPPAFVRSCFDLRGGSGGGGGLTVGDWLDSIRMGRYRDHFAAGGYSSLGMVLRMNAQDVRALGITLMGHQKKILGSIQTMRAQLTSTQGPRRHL

[9] = molecular target: T2, Ephrin type-A receptor 8 (Homo sapiens); conditions: at 10 µM
[10] = molecular target: T3, Ephrin type-B receptor 1 (Homo sapiens) (UniProt P54762); conditions: at 1 µM
T3 sequence (whole entry): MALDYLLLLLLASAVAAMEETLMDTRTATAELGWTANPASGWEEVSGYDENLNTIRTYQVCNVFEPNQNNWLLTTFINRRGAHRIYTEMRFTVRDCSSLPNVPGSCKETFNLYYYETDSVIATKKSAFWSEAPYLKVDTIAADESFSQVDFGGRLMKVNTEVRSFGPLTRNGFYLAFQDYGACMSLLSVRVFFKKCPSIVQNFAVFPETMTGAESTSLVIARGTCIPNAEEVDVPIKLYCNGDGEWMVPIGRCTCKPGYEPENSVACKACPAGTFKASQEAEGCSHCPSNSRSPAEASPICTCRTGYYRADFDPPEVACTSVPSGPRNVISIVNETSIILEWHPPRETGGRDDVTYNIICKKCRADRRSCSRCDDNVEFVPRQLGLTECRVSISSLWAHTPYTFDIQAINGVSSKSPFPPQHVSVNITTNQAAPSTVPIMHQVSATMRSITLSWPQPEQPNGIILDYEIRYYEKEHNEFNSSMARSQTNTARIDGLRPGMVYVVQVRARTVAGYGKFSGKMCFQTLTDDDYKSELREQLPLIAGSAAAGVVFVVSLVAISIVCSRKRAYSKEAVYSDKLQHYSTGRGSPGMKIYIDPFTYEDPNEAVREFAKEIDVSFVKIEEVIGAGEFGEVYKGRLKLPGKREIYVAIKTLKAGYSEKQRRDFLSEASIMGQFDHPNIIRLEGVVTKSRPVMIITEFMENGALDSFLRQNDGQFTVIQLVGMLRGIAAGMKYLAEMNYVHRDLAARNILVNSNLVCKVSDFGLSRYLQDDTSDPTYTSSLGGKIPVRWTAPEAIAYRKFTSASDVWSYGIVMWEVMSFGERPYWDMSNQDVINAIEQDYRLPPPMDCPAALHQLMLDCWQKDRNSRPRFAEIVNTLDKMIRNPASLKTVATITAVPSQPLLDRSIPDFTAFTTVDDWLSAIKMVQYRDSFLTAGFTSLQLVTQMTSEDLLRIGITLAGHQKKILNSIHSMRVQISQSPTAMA

Question: For `NC(=O)Nc1sc(-c2ccc(F)cc2)cc1C(N)=O`, which residual activity [1] is on record?
Answer: Its residual activity is 33%.

Question: What about the residual activity [2] of the same molecule?
Answer: The residual activity was 93%.

Question: And the residual activity [3]?
Answer: The residual activity was 43%.

Question: What about the residual activity [4] of the same molecule?
Answer: Its residual activity is 90%.

Question: What about the residual activity [5] of the same molecule?
Answer: The residual activity was 28%.

Question: And the residual activity [6]?
Answer: Its residual activity is 74%.

Question: What about the residual activity [7] of the same molecule?
Answer: Its residual activity is 25%.

Question: And the residual activity [8]?
Answer: The residual activity was 84%.

Question: What about the residual activity [9] of the same molecule?
Answer: Its residual activity is 54%.

Question: And the residual activity [10]?
Answer: The residual activity was 11%.
